# UDG counter: counter-screen for AID inhibitors: uracil-DNA glycosylase inhibition | AID 1347430 | hit rate 0.14% among 91,000 | FRET deamination/UDG coupled assay, UDG read, 4 h | Potency, µM (series often up to 115 µM), without a hit: top-dose activity change, negative = inhibition, usual class: inhibitors; also: nearly all actives have a fitted effect of over 65% in size
# AID inh: activation induced cytidine deaminase inhibition; Q9GZX7; AID deamination FRET fluorescence, UDG-coupled, 4 h; Potency, µM (highest dose often 115 µM), most hits filed as inhibitors; hit rate 0.32% among 91,000; AID 1347428; also: nearly all actives have a fitted effect of over 25% in size
# Target sequence (Q9GZX7 whole entry, looked up): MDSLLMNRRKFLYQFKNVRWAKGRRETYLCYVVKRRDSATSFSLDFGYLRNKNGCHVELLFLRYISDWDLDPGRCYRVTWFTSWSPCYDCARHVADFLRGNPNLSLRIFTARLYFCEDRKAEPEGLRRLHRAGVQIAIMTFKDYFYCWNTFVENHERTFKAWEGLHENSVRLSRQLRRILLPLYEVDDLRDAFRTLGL
# * = called active by the depositor; i = inactive; ? = inconclusive; [ ] = dose if it differs, or a comment. This is a sample that favours compounds with a hit; in the whole collection about 0.47% have one here. Calls follow the shape of the dose curve; as a rule, active = well fitted curve in the direction sought with a large enough effect; inconclusive = small, poorly fitted or top-dose-only effect, or another doubt; inactive = no such curve, though single readings can be large; an effect the other way counts as inactive or inconclusive. % is scaled to controls: 0 for no effect and ±100 for the full control effect; potency is read from the fitted curve at half-maximal effect.
SMILES,UDG counter,AID inh
Cc1ccc(/C=N/Nc2ccc(Cl)c(Cl)c2)c(C)c1,-15.4%,i
Clc1ccc(CNCCN2CCCC2)cc1,-7.2%,i
N#Cc1ccc(C(=O)OCCOc2cccc(Cl)c2)cc1,-4.9%,i
C/C(=N/NC(=S)Nc1ccc(Cl)cc1)c1ccc(Br)cc1,-5.5%,i
O=C(Nc1cccc(C(F)(F)F)c1)C1CCN(S(=O)(=O)c2cccs2)CC1,79.4µM*,?
CCOc1ccc(Nc2cc(C)nc3ccc(Cl)cc23)cc1,-2.1%,i
O=[N+]([O-])c1c(Nc2ccccc2Cl)cc(Cl)c2nonc12,-12.3%,i
COc1ccc(C(=O)Nc2ccc(N3CCN(S(C)(=O)=O)CC3)cc2)cc1OC,2.6%,i
O=C(Cn1nc(Cc2cccnc2)c2ccccc2c1=O)N1CCN(c2ccc(F)cc2)CC1,-3.9%[57.5 µM],i
Cc1ccc(-n2cnnn2)cc1NC(=O)c1sccc1C,-0.7%,i
CC(C)(C)c1ccc(S(=O)(=O)N2CCC(c3ccncc3)CC2)cc1,-8.2%,?
Cc1cccc(C)c1Nc1c(-c2ccc(Cl)s2)nc2ncccn12,?,44.7µM*
Cc1ccccc1-c1noc(CSc2nnc(-c3ccncc3)n2-c2ccc(F)cc2)n1,?,i
COc1ccc(Cl)cc1NC(=O)C1CCN(c2nccnc2Oc2ccccc2C)CC1,89.1µM*,i
CCOc1ccccc1NC(=O)C(C)Sc1nc(-c2ccccc2)c(C#N)c(=O)[nH]1 (centres undefined),7.3%,35.5µM*
COc1ccc(S(=O)(=O)Cc2ccc(C(=O)N3CCN(c4cc(C)ccc4C)CC3)o2)cc1,89.1µM*,?
CCn1cc(C(=O)NCCc2ccccc2)c(=O)c2cc(S(=O)(=O)N3CCc4ccccc4C3)ccc21,-13.8%,?
CCc1ccc(Nc2nnc(-n3nc(C)cc3C)c3ccccc23)cc1,30.4%,i
Cc1c(C(=O)c2cccc(C(F)(F)F)c2)c2ccccn2c1CCC#N,-15.7%,i
Cc1nnc(SCC(=O)Nc2nncs2)n1C(C)C,3.1%,i
Cc1ccc(C)c(N2CCN(CCCNC(=O)c3cnn(-c4ccccc4)c3C3CCN(C(=O)OC(C)(C)C)CC3)CC2)c1,37.7%,i
CSC1=N/C(=C\c2ccc(-c3ccc(Cl)cc3)o2)C(=O)S1,5.8%,i
O=C(C1CC1)N(Cc1ccc2c(c1)CN(S(=O)(=O)c1ccc(F)c(F)c1)CCO2)c1ccccc1,89.1µM*,?
CC(=O)c1ccc(-c2cccc(Cl)c2Cl)o1,-11.1%,i
COc1cc(NC(=O)COCc2cc(-c3ccc4c(c3)OCO4)on2)cc(OC)c1,?,i
SMILES,UDG counter,AID inh
O=C(CSc1nc(-c2ccc(F)cc2)nc2c1Cc1ccccc1O2)Nc1cccc(C(=O)O)c1,-0.5%,39.8µM*
COc1ccc(CNCCC(c2ccc(C)cc2)c2ccco2)cc1 (centres undefined),-4.2%,i
O=C1C(C2=CCCCC2)CCCC1C1=CCCCC1 (centres undefined),-3.1%,i
COc1ccccc1CN1CCC(CNC(=O)c2cnn(-c3ccc(Cl)cc3)c2C2CCN(C(=O)OC(C)(C)C)CC2)CC1,?,44.7µM*
CC1CCCCN1S(=O)(=O)c1cc2c3c(c1)CC(=O)N3CCC2 (centres undefined),89.1µM*,?
COc1cc(C2CC(=O)Nc3nc(N4CCCCC4)sc32)ccc1OCC(N)=O (centres undefined),-17.1%,22.4µM*
Cc1ccccc1-c1nc(CN2CCCC(C(=O)NCc3ccc(Cl)cc3)C2)c(C)o1 (centres undefined),?,i
Cc1ccc2nc(/C(C#N)=C\c3ccc(C)s3)[nH]c2c1,-12.5%,i
Cc1ccc(NC(=O)Cc2nnc(SCC(=O)NC34CC5CC(CC(C5)C3)C4)n2C)cc1C,89.1µM*,i
CCc1cccc(C)c1Nc1c(-c2cccs2)nc2ncccn12,6.0%,?
CC(C)c1ccc(Nc2ncnc3onc(-c4ccc(F)cc4)c23)cc1,89.1µM*,?
COc1cc(Cl)c(NC(=O)C2CCN(c3nccnc3Oc3ccc(C)cc3)CC2)c(OC)c1,-7.6%,i
CC1=C(C(=O)OC(C)(C)C)C(c2ccc(C(C)C)cc2)NC(=S)N1 (centres undefined),-5.6%,i
Cc1ccc(CN(Cc2ccco2)C(=O)COc2c(C)cc(C)cc2C)cc1,-29.8%,?
COCCn1cc2c(c1-c1ccc(Cl)cc1)c(=O)n(C)c(=O)n2C,-2.4%,i
Clc1ccc(-c2noc3ncnc(NCCc4ccccc4)c23)cc1,-10.3%,25.1µM*
CC1CN(c2ccccc2C=O)CC(C)O1 (centres undefined),-1.6%,i
